# Tested on: Streptococcus salivarius
# Assay: growth AUC relative to DMSO control (median of replicates) (fraction); higher = more growth (less inhibition), active = hit call of the paper
# Conditions: 20 µM; 24 h;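 active = AUC reduced over 20% with Padj below 0.05 in at least 2 of 3 replicates; inactive = otherwise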
# In short: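 OD600 was recorded every hour for 24 h in anaerobic monocultures of gut bacteria kept at 37 °C in mGAM, seeded at OD600 0.05 and given 20 µM compound in 1% DMSO. The area under each growth curve was scaled to the plate median of solvent-only wells, or to row and column medians for the industrial chemical plate. Before this step, the minimum OD was set to 0. Reported values are medians of three biological replicates run on separate days.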
row,Structure (SMILES),growth AUC
1,N#Cc1nn(-c2c(Cl)cc(C(F)(F)F)cc2Cl)c(N)c1S(=O)C(F)(F)F (centres undefined),0.811 (inactive)
2,CC(Oc1ccc(Oc2ncc(C(F)(F)F)cc2Cl)cc1)C(=O)O (centres undefined),0.981 (inactive)
3,CCCOP(=S)(OCCC)SCC(=O)N1CCCCC1C (centres undefined),0.953 (inactive)
4,C1CCC(NC2CCCCC2)CC1.O=NO,0.986 (inactive)
5,ClC1=C(Cl)[C@]2(Cl)[C@@H]3[C@@H]4C[C@@H]([C@H]5O[C@@H]45)[C@@H]3[C@@]1(Cl)C2(Cl)Cl,1.03 (inactive)
6,CCC1COC(Cn2cncn2)(c2ccc(Cl)cc2Cl)O1 (centres undefined),0.948 (inactive)
7,Cc1cccc(C)c1N(Cn1cccn1)C(=O)CCl,0.999 (inactive)
8,O=C(Nc1ccccc1)N(Cc1ccc(Cl)cc1)C1CCCC1,0.994 (inactive)
9,CCOc1cc(C(C)(C)C)ccc1C1COC(c2c(F)cccc2F)=N1 (centres undefined),1.02 (inactive)
10,CCOP(=O)(NC(C)C)Oc1ccc(S(C)=O)c(C)c1 (centres undefined),1.05 (inactive)
11,CC(Cl)(Cl)C(=O)O,1.01 (inactive)
12,C#CC(C)(C)NC(=O)c1cc(Cl)cc(Cl)c1,0.914 (inactive)
13,O=P(Oc1ccccc1)(Oc1ccccc1)Oc1ccccc1,0.957 (inactive)
14,CN(C)C(CSS(=O)(=O)c1ccccc1)CSS(=O)(=O)c1ccccc1,0.973 (inactive)
15,CCCSC(=O)N(CCC)CCC,1.04 (inactive)
16,COc1cc(OC)nc(NC(=O)NS(=O)(=O)c2ncccc2C(=O)N(C)C)n1,0.975 (inactive)
17,CNC(=O)Oc1cc(C)c(S(C)=O)c(C)c1 (centres undefined),1.01 (inactive)
18,CCNc1nc(NC(C)C)nc(SC)n1,0.973 (inactive)
19,COP(=S)(OC)SCC(=O)N(c1ccc(Cl)cc1)C(C)C,0.992 (inactive)
20,CCC(CC)Nc1c([N+](=O)[O-])cc(C)c(C)c1[N+](=O)[O-],0.959 (inactive)

row,Structure (SMILES),growth AUC
1,CCOP(=S)(OCC)Oc1cc(Cl)c(Br)cc1Cl,0.958 (inactive)
2,CCOC(=O)c1cn2nc(OP(=S)(OCC)OCC)cc2nc1C,0.981 (inactive)
3,N#Cc1cc(I)c(O)c(I)c1,0.898 (inactive)
4,CNC(=O)Oc1cc(C)cc(C(C)C)c1,0.935 (inactive)
5,CCN(CC)c1nc(C)cc(OP(=S)(OC)OC)n1,0.975 (inactive)
6,COP(=S)(OC)SCN1C(=O)c2ccccc2C1=O,0.979 (inactive)
7,CC(C)(C)C(O)/C(=C/c1ccc(Cl)cc1Cl)n1cncn1 (mixture of isomers),0.945 (inactive)
8,COC(=O)NS(=O)(=O)c1ccc(N)cc1,0.893 (inactive)
9,CNC(=O)O/N=C(\C)SC,0.973 (inactive)
10,COP(=S)(OC)SCn1nnc2ccccc2c1=O,0.969 (inactive)
11,N#Cc1nn(-c2c(Cl)cc(C(F)(F)F)cc2Cl)c(N)c1C(F)(F)F,0.539 (active)
12,N#Cc1c(Cl)cccc1Cl,0.951 (inactive)
13,ClC1=C(Cl)C2(Cl)C3C(Cl)C=CC3C1(Cl)C2(Cl)Cl (centres undefined),0.928 (inactive)
14,CCN(Cc1ccc(Cl)nc1)/C(=C/[N+](=O)[O-])NC,1 (inactive)
15,ClC1=C(Cl)C2(Cl)C3C4C=CC(C4)C3C1(Cl)C2(Cl)Cl (centres undefined),0.995 (inactive)
16,Clc1c(Cl)c(Cl)c(Cl)c(Cl)c1Cl,0.999 (inactive)
17,CCNS(=O)(=O)C(F)(F)C(F)(F)C(F)(F)C(F)(F)C(F)(F)C(F)(F)C(F)(F)C(F)(F)F,0.96 (inactive)
18,Nc1nc(N)nc(N)n1,1.02 (inactive)
19,CCOC1Oc2ccc(OS(C)(=O)=O)cc2C1(C)C (centres undefined),0.964 (inactive)
